Some test systems named below: NCI-H522 lung; RXF 393 renal; CCRF-CEM leukemia; OVCAR-4 ovarian; BT-549 breast; MDA-MB-435 melanoma; SW-620 colon; MCF7 breast; HCT-116 colon; HCC-2998 colon; KM12 colon; SK-MEL-28 melanoma; ACHN renal; SR leukemia; T-47D breast; HOP-92 NSCLC; SK-MEL-5 melanoma.
Holding throughout (test): NCI-60 one-dose screen, 48 h (100 = growth as untreated, 0 = no growth, -100 = all killed)
What all share (details): 10 µM

The structures appear in SMILES notation. The panel holds about 83,000 compounds, 20% with a hit somewhere; the sample as a whole holds those more often.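 96-well plates, one dose, 48 hours. Percent growth reported; active if below 10.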 Activity calls are given as the source filed them.

`CCn1c(SCC(=O)Nc2ccc(-c3nc4ccccc4[nH]3)cc2)nc2ccccc2c1=O`: the growth in the assay on NCI-H522 lung is -74.2% (active); with RXF 393 renal it was -87.1% (active); with CCRF-CEM leukemia, 44.7% (inactive); in the assay on OVCAR-4 ovarian, -84.1% (active); in the assay on BT-549 breast, -83.6% (active); in the assay on MDA-MB-435 melanoma, -94.7% (active). For the same compound, the growth with SW-620 colon is -35.5% (active); in the assay with MCF7 breast it was -71.7% (active); in the assay with HCT-116 colon, -81.4% (active); in the assay with HCC-2998 colon, -31.6% (active); in the assay with KM12 colon, -14.5% (active).

Turning to `CC1(C)CC(=O)C2=C(C1)N(Cc1ccc(C(=O)O)cc1)C1=C(C(=O)CC(C)(C)C1)C2c1ccc(Cl)cc1`, the growth was 111% (inactive) in the assay on RXF 393 renal; 119% (inactive) in the assay on SK-MEL-28 melanoma; 116% (inactive) with ACHN renal; 102% (inactive) in the assay on CCRF-CEM leukemia; 99.6% (inactive) in the assay with SR leukemia; 99.5% (inactive) with OVCAR-4 ovarian. The growth was 93.5% (inactive) in the assay on BT-549 breast; 102% (inactive) with MDA-MB-435 melanoma; 101% (inactive) in the assay with SW-620 colon; 89.6% (inactive) in the assay with MCF7 breast; 101% (inactive) in the assay with HCC-2998 colon.

Take `O=C(Nc1ccc(OCC(=O)c2ccc(Cl)cc2)cc1)Nc1ccc(Cl)c(C(F)(F)F)c1`: the growth in the assay on RXF 393 renal was -60.8% (active); in the assay on SK-MEL-28 melanoma, 32.7% (inactive); in the assay on OVCAR-4 ovarian it was 38.1% (inactive); with T-47D breast, 6.1% (active); in the assay on BT-549 breast, 76% (inactive); with MDA-MB-435 melanoma it was 51.5% (inactive). Moreover, the growth in the assay with SW-620 colon was 47.7% (inactive); with MCF7 breast it was 51.4% (inactive); in the assay with HCC-2998 colon it was 33.4% (inactive).

With `COc1cccc(O)c1/C=C1\SCc2cc3c(OC)cccc3[o+]c21`, the growth is 154% (inactive) in the assay on HOP-92 NSCLC; 104% (inactive) with ACHN renal; 101% (inactive) in the assay with CCRF-CEM leukemia; 111% (inactive) in the assay on BT-549 breast; 132% (inactive) in the assay with MDA-MB-435 melanoma; 115% (inactive) with SW-620 colon. For the same compound, the growth was 90% (inactive) in the assay on MCF7 breast, 107% (inactive) in the assay with HCT-116 colon and 114% (inactive) in the assay on HCC-2998 colon.

As for `Cc1ccc(-c2nc(C#N)c(S(=O)(=O)N3CCN(S(C)(=O)=O)CC3)o2)cc1`, the growth in the assay on HOP-92 NSCLC was 63.7% (inactive); in the assay with RXF 393 renal, -35.2% (active); with ACHN renal, -97.9% (active); with CCRF-CEM leukemia, 7.57% (active); in the assay on SR leukemia, 1.13% (active); with OVCAR-4 ovarian it was 48.1% (inactive). Also, the growth in the assay with T-47D breast was -52.4% (active); in the assay with BT-549 breast it was 58% (inactive); in the assay on MDA-MB-435 melanoma, 57.9% (inactive); in the assay with SW-620 colon it was -71.8% (active); in the assay with MCF7 breast, 5.73% (active); with HCC-2998 colon it was 92.9% (inactive).

For the compound `O=C(c1ccccc1)c1ccc2nc(-c3ccccc3Br)[nH]c2c1`, the growth was -90.6% (active) in the assay with HOP-92 NSCLC; -90.4% (active) in the assay on RXF 393 renal; -26.7% (active) in the assay with SK-MEL-28 melanoma; -98.2% (active) in the assay with ACHN renal; -9.65% (active) in the assay on CCRF-CEM leukemia; -54.8% (active) in the assay with OVCAR-4 ovarian. The growth with BT-549 breast is -76.4% (active); with MDA-MB-435 melanoma it was -21% (active); with SW-620 colon, -17.9% (active); in the assay on MCF7 breast it was -6.39% (active); in the assay with HCC-2998 colon, -96.3% (active).

As for `O=C(CC(=O)Nc1ccc(Oc2ncnc3scc(Nc4n[nH]c(=S)s4)c23)cc1)Nc1ccc(Br)cc1`, the growth in the assay on RXF 393 renal is 129% (inactive); with SK-MEL-28 melanoma it was 110% (inactive); in the assay with CCRF-CEM leukemia, 75.9% (inactive); in the assay with OVCAR-4 ovarian, 106% (inactive); with T-47D breast, 86.3% (inactive); in the assay with BT-549 breast, 108% (inactive). Besides, the growth was 103% (inactive) in the assay with MDA-MB-435 melanoma, 101% (inactive) with SW-620 colon, 86.8% (inactive) in the assay with MCF7 breast and 112% (inactive) in the assay with HCC-2998 colon.

As for `Cc1ccc2c(c1)C(=O)/C(=C/c1c[nH]c3ccccc13)S2`, the growth was -28.1% (active) with RXF 393 renal; 59% (inactive) in the assay on SK-MEL-5 melanoma; 58.2% (inactive) in the assay with ACHN renal; 29.2% (inactive) in the assay with CCRF-CEM leukemia; 27.1% (inactive) with SR leukemia; 40.9% (inactive) with OVCAR-4 ovarian. Further, the growth in the assay with T-47D breast was 33.5% (inactive); with BT-549 breast it was 33.8% (inactive); in the assay on MDA-MB-435 melanoma, 43.8% (inactive); with SW-620 colon it was 28.6% (inactive); in the assay on MCF7 breast it was 18.6% (inactive); with HCC-2998 colon, 65.8% (inactive).

The record behind these values is PubChem BioAssay (NCI).
